Screening data as filed in PubChem.
GPR151 ag: human GPR151 activation; Q8TDV0; PathHunter beta-arrestin GPR151 cells, luminescence; activation, % at 11.2 µM; 650,000 compounds, 1% hits; AID 1508602; in the data active = activation above about 4.9%;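 also: 0% = median of compound wells and 100% = cells with positive control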
FBW7 act: human FBW7 E3 ligase activation, primary screen; AlphaScreen FBW7–phospho-cyclin E peptide binding, activator screen; normalized activity (activation), % at 26.1 µM; 650,000 compounds, 0.13% hits; in the data active = normalized activity above about 1.9%;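 also: purified mutant Fbw7 with reduced substrate affinity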
MITF primary: blocks human microphthalmia-associated transcription factor. AlphaScreen MITF homodimerization, bead proximity signal. 650,000 compounds, 0.91% hits. O75030. inhibition, % at 2.6 µM; in the data active = inhibition above about 50%;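 also: 0% = vehicle wells with protein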
Target sequence (O75030 whole entry, looked up): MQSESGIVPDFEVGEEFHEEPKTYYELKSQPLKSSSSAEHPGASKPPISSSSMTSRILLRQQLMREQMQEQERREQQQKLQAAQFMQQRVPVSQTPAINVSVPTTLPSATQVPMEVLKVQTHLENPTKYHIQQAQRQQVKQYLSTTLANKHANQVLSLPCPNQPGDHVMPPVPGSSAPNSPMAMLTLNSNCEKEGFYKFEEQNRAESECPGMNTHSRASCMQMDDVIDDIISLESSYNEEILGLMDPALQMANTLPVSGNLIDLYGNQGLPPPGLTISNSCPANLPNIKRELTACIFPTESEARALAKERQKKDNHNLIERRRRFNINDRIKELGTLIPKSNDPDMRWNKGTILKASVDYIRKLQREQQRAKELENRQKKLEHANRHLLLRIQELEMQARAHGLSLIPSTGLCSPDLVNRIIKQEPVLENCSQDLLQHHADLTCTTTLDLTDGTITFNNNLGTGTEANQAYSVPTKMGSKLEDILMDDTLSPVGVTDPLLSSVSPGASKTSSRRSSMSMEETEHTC
TEAD-YAP block: TEAD-YAP interaction inhibition | 640,000 compounds, 1.4% hits | AID 1259422 | HEK-TIYL cells, TEAD-Gal4/YAP UAS-luciferase luminescence | inhibition, % at 9.12 µM; in the data active = inhibition above about 32%;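 also: 0% = median of test compound wells and 100% = reference inhibitor wells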
* hit, by the source's call. Sampled rows, rich in hits. Any-hit rate of the full collection: about 3.4%.

SMILES	GPR151 ag	FBW7 act	MITF primary	TEAD-YAP block
COC(=O)c1ccc(NC(=O)CN2CCN(C(=O)c3ccco3)CC2)cc1	-1.2	0.0	1.9	23.6
C(=N\Nc1ccc2ccccc2n1)/c1cccs1	-2.1	-0.1	1.2	59.5*
COc1cc(C=Nc2cccc(C#N)c2)c([N+](=O)[O-])cc1OC	-0.7	-0.1	14.7	-3.5
O=C(Cn1ncc2ccccc21)Nc1ccc(Br)cn1	0.4	0.0	5.2	38.1*
COc1cc(C(=O)N2CCN(C(=O)c3ccccc3)CC2)cc(OC)c1OC	-0.4	-0.1	1.7	-7.3
CCN1CCN(CC(O)COC(c2ccccc2)c2ccccc2)CC1 (stereo not drawn)	1.9	0.3	-20.0	0.6
COc1ccc(N=c2scc(-c3ccccc3)n2CCO)cc1	2.1	-0.1	-2.7	-24.3
COc1ccc(C(=O)Nc2cc(C(N)=O)ccc2OC)cc1	0.2	-0.3	-8.8	1.0
COc1ccc(C2=N/C(=C\c3cccc(Cl)c3Cl)C(=O)O2)cc1[N+](=O)[O-]	2.1	-0.1	7.6	4.1
O=C(Nc1ccccc1)C1CCCN1C(=O)NC1CCCCC1 (stereo not drawn)	0.3	0.0	-8.2	-0.3
Clc1cccc(/C=N/Nc2ncnc3nc[nH]c23)c1	-4.5	-0.1	3.6	58.0*
Cc1cc(C)nc(SCC(=O)Nc2ccnc3ccccc23)n1	1.2	0.0	13.5	41.4*
CCC(Sc1ccccc1C(=O)O)C(=O)O (stereo not drawn)	-0.3	0.0	10.6	10.7
CCOC(=O)c1ccc(COC(=O)c2ccccc2NC)cc1	-1.0	2.2*	-9.1	-9.0
CN(Cc1ccc2ccccc2n1)C(=O)CC1C(=O)NCCN1CC(C)(C)C (stereo not drawn)	0.3	0.0	2.7	-8.1
Cn1nccc1Nc1nc(NCCc2ccc(O)cc2)c2ncn(-c3ccsc3)c2n1	-1.8	0.2	6.3	59.8*
C=CCOc1c(Cl)cc(CC2C(=O)N(c3ccc(CC)cc3)N=C2C)cc1OC (stereo not drawn)	-1.3	0.1	-0.3	-2.0
O=C(Nc1ccc(-c2nc3cccnc3s2)cc1)c1ccccc1	-2.6	0.2	-3.2	-48.4
CCOC(=O)CN(C(=O)CCl)c1ccc(F)cc1	-0.4	-0.1	-5.4	77.5*
CN1CCN(CC(O)COc2ccc(Br)cc2)CC1 (stereo not drawn)	-0.1	0.1	-6.4	-1.2
N#C/C(=C\c1ccco1)c1nc(-c2ccc(Cl)cc2)cs1	-0.6	0.0	10.5	-1.1
CCOC(=O)c1c(-c2ccccc2)csc1NC(=O)CC	0.0	0.0	-13.7	-1.6
COc1cc(-c2nc3ccc(C(=O)NCCc4ccc(C)cc4)cc3nc2-c2cc(OC)c(OC)c(OC)c2)cc(OC)c1OC	0.7	0.5	21.8	37.9*
COc1ccc(C(=O)N/N=C\c2ccc(Br)cc2)cc1OC	-0.9	-0.2	-0.8	40.2*
CC(=O)C1=C(c2ccc(C3CCCCC3)cc2)N(C(C)=O)n2cnnc2S1	1.7	0.1	-4.5	73.5*
SMILES	GPR151 ag	FBW7 act	MITF primary	TEAD-YAP block
O=c1c2cc(O)c(O)cc2oc2cc(O)c(C3OC(CO)C(O)C(O)C3O)c(O)c12 (stereo not drawn)	0.9	-0.3	59.0*	-11.5
O=C(/C=C/Nc1ccccc1I)c1ccccn1	-4.9	0.0	8.9	80.3*
Cc1cc(C(=O)N2CCCC(C(=O)Nc3cccc(-c4ccc(F)cc4)c3)C2)n(C)n1 (stereo not drawn)	2.1	0.2	16.6	45.3*
O=S1(=O)c2cccc3cccc(c23)N1Cc1cccc(Cl)c1	0.8	2.1*	7.6	-16.4
COc1cccc(-n2c(=S)sc3c(=O)n(-c4ccc(C)cc4)c(=S)[nH]c32)c1	0.8	0.1	-1.4	2.1
Cc1[nH]c2ccccc2c1C(=O)CN(C)C	-0.8	-0.2	-9.2	-10.4
Oc1cccc(/C=N/Nc2ncnc3nc[nH]c23)c1	-3.0	0.0	4.8	22.0
CCCCOC(=O)CSC1=C(C#N)C(c2cccc(Cl)c2)CC(=O)N1 (stereo not drawn)	-0.4	-0.1	11.3	45.1*
O=C(NC(=S)NNC(=O)c1cc2ccccc2cc1O)c1ccco1	-0.6	-0.4	14.5	34.5*
c1cc(Nc2nc(Nc3ccc4c(c3)OCO4)c3[nH]cnc3n2)ncn1	-0.4	26.9*	9.4	-27.0
COC(=O)C1=C(C)Nc2nnnn2C1c1cc(OC)c(OC)c(OC)c1 (stereo not drawn)	0.6	0.0	6.3	50.9*
COc1ccccc1C1CC(c2ccc(C(C)C)cc2)Nc2nnnn21 (stereo not drawn)	-1.0	0.0	3.0	-4.2
O=C(Cc1cccs1)N/N=C\c1cccc(O)c1	-0.5	0.1	-16.7	-10.7
O=C(CN(Cc1ccccc1)S(=O)(=O)c1cc(Cl)ccc1Cl)N1CCCC1	3.0	0.3	21.6	-2.4
Oc1c(CN2CCC(Cc3ccccc3)CC2)cc(Cl)c2cccnc12	0.3	-0.3	60.0*	59.5*
CN(C)S(=O)(=O)Nc1ccc(OCc2ccccc2)cc1	-1.4	1.9*	12.0	-23.2
CCCNC(=O)c1cnc(N2CCN(Cc3ccc4c(c3)OCO4)CC2)s1	0.5	0.2	2.2	0.5
COc1ccc(CC(=O)Nc2cc(NC(=O)c3cccs3)ccc2C)cc1OC	-0.9	0.1	17.4	32.4*
N#Cc1ccc(NC(=O)c2cc(-c3ccc(O)cc3)on2)cc1	-0.2	2.3*	-15.6	-8.6
CCOc1cc(-c2nnc(SCC(=O)NCc3ccccc3)nc2-c2ccc(OC)c(OCC)c2)ccc1OC	0.0	-0.2	13.4	52.4*
COc1ccc(-n2ncc3c(Nc4cccc(OC)c4)ncnc32)cc1	0.9	-0.1	3.5	45.9*
Cc1ccccc1NC(=O)Cn1nnc(C(=O)NCc2cccs2)c1N	-0.6	0.0	-11.6	46.2*
O=C1NN(c2ccccc2)C(=O)/C1=C\c1ccc(-c2ccc([N+](=O)[O-])cc2)o1	-1.0	-0.1	5.2	-9.8
N#CC1=C(SCC(=O)Nc2ccc(Cl)c(Cl)c2)NC(=O)CC1c1cccs1 (stereo not drawn)	1.1	-0.1	49.6	58.8*
O=C(Nc1ccc(N2CCCCC2)cc1)c1ccc(Br)o1	-7.8	0.4	24.7	49.5*
SMILES	GPR151 ag	FBW7 act	MITF primary	TEAD-YAP block
Cc1ccc(-c2cccc3cnc(Nc4ccc(-n5cnc(C)n5)cc4)nc23)cn1	-1.7	0.6	12.9	61.2*
CC1=C(C(=O)OCCOc2ccccc2)C(c2cccc3ccccc23)C2=C(CCCC2=O)N1 (stereo not drawn)	-1.0	-0.1	3.8	-0.1
O=C(Nc1ccccn1)c1cc2ccccc2o1	-9.6	-0.2	10.8	70.5*
COc1ccc(/C=C/C(=O)Nc2nc(CN3CCc4ccccc4C3)cs2)cc1OC	1.5	-0.3	-7.7	45.2*
Cc1ccc2cc(C#N)c(NCCCNC(=O)Nc3ccccc3F)nc2c1	-0.2	0.0	-5.6	-12.1
Cc1nc2cc(NCc3nc4ccccc4n3C)ccc2n1C	-10.6	0.7	9.4	80.9*
